Results reported in the supplement of paper PMC10849652.
Of roughly 7,900 targets only a part is listed; those with a hit were picked by preference. About 0.6% of all pairs of compound and target were hits. Unmarked numbers belong to inactive results.

What was measured:
Experiment in all cases: log2 fold change, soluble protein after heating vs DMSO (PISA); higher = thermal stabilisation; K562 cells, 10 uM, 30 min; active = over 0.2 and 3.5 SD of the protein, either way, in both replicates (recomputed)
[1] = compound: CC[C@@H]1C(=O)N(C)c2cnc(Nc3ccc(C(=O)NC4CCN(C)CC4)cc3OC)nc2N1C1CCCC1
Outline: (§1)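 K562 cells at 2×10^6 cells/mL were treated with 10 μM compound for 30 min. Aliquots were heated for 3 min across 48°C-58°C, pooled, and extracted in PBS with 0.5% NP-40 at 4°C; soluble protein was the supernatant after 21,000xg for 90 min. Soluble protein was quantified by TMTpro 16plex LC-MS/MS with channel sums equalised, and reported as log2 fold change in thermal stability against DMSO controls, with values from duplicates.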

volasertib = compound: CC[C@@H]1C(=O)N(C)c2cnc(Nc3ccc(C(=O)N[C@H]4CC[C@H](N5CCN(CC6CC6)CC5)CC4)cc3OC)nc2N1C(C)C [volasertib]
Outline: as §1

[2] = compound: CC[C@H](C)N1C=C(C2=C(C=C(C=C21)C3=CN=C(C=C3)N4CCNCC4)C(=O)NCC5=C(C=C(NC5=O)C)C)C
Outline: as §1

epoxomicin = compound: CC[C@H](C)[C@@H](C(=O)N[C@@H]([C@@H](C)O)C(=O)N[C@@H](CC(C)C)C(=O)[C@]1(CO1)C)NC(=O)[C@H]([C@@H](C)CC)N(C)C(=O)C [epoxomicin]
Outline: as §1

[3] = compound: CCn1c(C(=O)N(C2CC2)C2CC2)cc2c3c(ncn3C)c(Nc3cc(C)n(C)n3)nc21
Outline: as §1

[4] = compound: CCn1cc(-c2ccnc3[nH]c(-c4cccc(CN(C)C)c4)cc23)c(-c2ccc(NC(=O)N(C)C)cc2)n1
Outline: as §1

[5] = compound: CN(C)CC(=O)Nc1ccc2[nH]c(=O)c3ccccc3c2c1
Outline: as §1

rosiglitazone = compound: CN(CCOC1=CC=C(C=C1)C[C@H]2C(=O)NC(=O)S2)C3=CC=CC=N3 (racemic) [rosiglitazone]
Outline: as §1

[6] = compound: CN1C2=C(C3=C1C(=O)N(N=C3)CC4=CC(=CC=C4)N)SC(=C2)S(=O)C
Outline: as §1

[7] = compound: CN1CCC(CNc2ccc3ncc(-c4cccc(OC(F)(F)F)c4)n3n2)CC1
Outline: as §1

saracatinib = compound: CN1CCN(CCOc2cc(OC3CCOCC3)c3c(Nc4c(Cl)ccc5c4OCO5)ncnc3c2)CC1 [saracatinib]
Outline: as §1

sotrastaurin = compound: CN1CCN(c2nc(C3=C(c4c[nH]c5ccccc45)C(=O)NC3=O)c3ccccc3n2)CC1 [sotrastaurin]
Outline: as §1

alvocidib = compound: CN1CC[C@H](c2c(O)cc(O)c3c(=O)cc(-c4ccccc4Cl)oc23)[C@H](O)C1 [alvocidib]
Outline: as §1

Tubastatin A = compound: CN1CCc2c(c3ccccc3n2Cc2ccc(C(=O)NO)cc2)C1 [Tubastatin A]
Outline: as §1

[8] = compound: CNC(=O)C1=CC=CC=C1NC2=NC(=NC=C2Cl)NC3=C(C=C(C=C3)N4CCOCC4)OC
Outline: as §1

defactinib = compound: CNC(=O)c1ccc(Nc2ncc(C(F)(F)F)c(NCc3nccnc3N(C)S(C)(=O)=O)n2)cc1 [defactinib]
Outline: as §1

rucaparib = compound: CNCc1ccc(-c2[nH]c3cc(F)cc4c3c2CCNC4=O)cc1 [rucaparib]
Outline: as §1

[9] = compound: CNc1nc(-c2ccc3c(N)n[nH]c3c2)cc(N2C[C@@H](C(=O)NC3CCCCC3)CC[C@H]2C)n1
Outline: as §1

encorafenib = compound: COC(=O)N[C@@H](C)CNc1nccc(-c2cn(C(C)C)nc2-c2cc(Cl)cc(NS(C)(=O)=O)c2F)n1 [encorafenib]
Outline: as §1

[10] = compound: COC(=O)[C@H](CCSC)NC(=O)C1=C(C=C(C=C1)NC[C@H](CS)N)C2=CC=CC=C2
Outline: as §1

Chain of UniProt Q14739 (Q14739 whole entry, looked up): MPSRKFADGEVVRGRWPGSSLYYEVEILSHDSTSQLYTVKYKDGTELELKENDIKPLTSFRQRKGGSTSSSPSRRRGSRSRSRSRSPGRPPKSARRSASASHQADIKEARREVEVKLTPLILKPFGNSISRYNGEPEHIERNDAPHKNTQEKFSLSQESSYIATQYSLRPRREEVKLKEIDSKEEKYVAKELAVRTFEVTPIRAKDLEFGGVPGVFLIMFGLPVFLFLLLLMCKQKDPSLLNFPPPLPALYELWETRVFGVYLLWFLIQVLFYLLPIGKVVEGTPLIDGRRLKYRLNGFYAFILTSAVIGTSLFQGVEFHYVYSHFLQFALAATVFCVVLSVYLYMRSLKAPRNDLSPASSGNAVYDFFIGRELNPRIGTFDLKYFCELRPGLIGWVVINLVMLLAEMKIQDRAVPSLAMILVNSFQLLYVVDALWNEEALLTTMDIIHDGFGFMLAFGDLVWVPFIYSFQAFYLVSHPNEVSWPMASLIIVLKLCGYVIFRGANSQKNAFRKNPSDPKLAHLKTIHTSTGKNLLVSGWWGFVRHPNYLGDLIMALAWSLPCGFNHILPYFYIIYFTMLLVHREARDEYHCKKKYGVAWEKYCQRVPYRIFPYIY
Chain of UniProt O14880 (O14880 whole entry, looked up): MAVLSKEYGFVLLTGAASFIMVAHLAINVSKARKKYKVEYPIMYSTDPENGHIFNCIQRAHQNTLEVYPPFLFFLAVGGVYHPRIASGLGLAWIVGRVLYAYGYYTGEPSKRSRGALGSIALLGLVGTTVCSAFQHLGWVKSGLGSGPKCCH
Chain of UniProt Q9Y496 (Q9Y496 whole entry, looked up): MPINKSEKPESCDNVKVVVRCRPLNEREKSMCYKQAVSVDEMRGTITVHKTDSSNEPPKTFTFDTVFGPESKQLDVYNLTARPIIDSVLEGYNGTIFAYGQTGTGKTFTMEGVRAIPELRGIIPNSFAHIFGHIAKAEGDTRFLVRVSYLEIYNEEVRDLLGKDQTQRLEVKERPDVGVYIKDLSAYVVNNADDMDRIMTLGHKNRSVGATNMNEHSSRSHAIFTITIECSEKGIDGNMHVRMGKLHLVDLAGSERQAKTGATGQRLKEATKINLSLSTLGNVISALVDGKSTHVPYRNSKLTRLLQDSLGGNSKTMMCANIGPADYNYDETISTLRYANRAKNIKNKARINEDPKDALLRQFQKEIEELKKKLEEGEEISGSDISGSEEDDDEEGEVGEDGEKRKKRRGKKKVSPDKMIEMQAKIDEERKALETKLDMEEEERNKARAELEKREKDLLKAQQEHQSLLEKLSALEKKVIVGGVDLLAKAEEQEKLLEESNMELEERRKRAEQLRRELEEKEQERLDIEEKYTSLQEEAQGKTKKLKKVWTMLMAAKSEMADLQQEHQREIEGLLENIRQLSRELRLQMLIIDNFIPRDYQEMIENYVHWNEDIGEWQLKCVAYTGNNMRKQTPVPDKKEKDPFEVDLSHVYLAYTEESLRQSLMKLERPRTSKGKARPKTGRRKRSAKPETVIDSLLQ
Chain of UniProt O95372 (O95372 whole entry, looked up): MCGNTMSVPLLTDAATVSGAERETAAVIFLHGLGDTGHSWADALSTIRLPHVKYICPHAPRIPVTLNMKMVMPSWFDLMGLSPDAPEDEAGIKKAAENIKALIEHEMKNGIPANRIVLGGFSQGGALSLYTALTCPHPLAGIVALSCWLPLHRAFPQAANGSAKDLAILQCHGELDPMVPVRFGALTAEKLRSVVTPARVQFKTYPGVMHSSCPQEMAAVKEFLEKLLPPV
Chain of UniProt Q9UBF1 (Q9UBF1 whole entry, looked up): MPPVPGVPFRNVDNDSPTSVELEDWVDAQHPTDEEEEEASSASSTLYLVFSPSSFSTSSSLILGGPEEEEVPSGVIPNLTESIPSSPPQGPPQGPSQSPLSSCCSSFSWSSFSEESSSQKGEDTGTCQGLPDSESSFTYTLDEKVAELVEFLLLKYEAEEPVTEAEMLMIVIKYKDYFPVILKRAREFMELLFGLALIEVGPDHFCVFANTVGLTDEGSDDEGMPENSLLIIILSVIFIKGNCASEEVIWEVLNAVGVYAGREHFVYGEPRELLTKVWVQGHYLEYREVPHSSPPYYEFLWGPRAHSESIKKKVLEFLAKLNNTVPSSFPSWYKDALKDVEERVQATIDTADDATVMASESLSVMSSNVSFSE
Chain of UniProt Q9UGP4 (Q9UGP4 whole entry, looked up): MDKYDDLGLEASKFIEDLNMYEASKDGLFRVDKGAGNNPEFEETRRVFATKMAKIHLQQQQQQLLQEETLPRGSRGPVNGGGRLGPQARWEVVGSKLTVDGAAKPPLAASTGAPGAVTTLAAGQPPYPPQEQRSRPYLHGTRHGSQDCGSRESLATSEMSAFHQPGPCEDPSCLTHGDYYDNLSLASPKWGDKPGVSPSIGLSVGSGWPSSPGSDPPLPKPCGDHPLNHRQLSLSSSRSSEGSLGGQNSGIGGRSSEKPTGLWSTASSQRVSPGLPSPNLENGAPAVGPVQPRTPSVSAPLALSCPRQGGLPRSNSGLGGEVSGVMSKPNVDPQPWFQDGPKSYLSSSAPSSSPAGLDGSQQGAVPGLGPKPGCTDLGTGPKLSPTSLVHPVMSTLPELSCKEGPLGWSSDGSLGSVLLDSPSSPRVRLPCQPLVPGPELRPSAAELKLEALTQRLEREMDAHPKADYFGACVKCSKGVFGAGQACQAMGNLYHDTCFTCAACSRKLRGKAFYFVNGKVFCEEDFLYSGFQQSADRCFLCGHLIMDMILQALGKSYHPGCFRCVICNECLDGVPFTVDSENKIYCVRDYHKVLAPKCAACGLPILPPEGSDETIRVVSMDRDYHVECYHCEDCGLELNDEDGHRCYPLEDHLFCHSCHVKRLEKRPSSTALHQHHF
Chain of UniProt Q96PC5 (Q96PC5 whole entry, looked up): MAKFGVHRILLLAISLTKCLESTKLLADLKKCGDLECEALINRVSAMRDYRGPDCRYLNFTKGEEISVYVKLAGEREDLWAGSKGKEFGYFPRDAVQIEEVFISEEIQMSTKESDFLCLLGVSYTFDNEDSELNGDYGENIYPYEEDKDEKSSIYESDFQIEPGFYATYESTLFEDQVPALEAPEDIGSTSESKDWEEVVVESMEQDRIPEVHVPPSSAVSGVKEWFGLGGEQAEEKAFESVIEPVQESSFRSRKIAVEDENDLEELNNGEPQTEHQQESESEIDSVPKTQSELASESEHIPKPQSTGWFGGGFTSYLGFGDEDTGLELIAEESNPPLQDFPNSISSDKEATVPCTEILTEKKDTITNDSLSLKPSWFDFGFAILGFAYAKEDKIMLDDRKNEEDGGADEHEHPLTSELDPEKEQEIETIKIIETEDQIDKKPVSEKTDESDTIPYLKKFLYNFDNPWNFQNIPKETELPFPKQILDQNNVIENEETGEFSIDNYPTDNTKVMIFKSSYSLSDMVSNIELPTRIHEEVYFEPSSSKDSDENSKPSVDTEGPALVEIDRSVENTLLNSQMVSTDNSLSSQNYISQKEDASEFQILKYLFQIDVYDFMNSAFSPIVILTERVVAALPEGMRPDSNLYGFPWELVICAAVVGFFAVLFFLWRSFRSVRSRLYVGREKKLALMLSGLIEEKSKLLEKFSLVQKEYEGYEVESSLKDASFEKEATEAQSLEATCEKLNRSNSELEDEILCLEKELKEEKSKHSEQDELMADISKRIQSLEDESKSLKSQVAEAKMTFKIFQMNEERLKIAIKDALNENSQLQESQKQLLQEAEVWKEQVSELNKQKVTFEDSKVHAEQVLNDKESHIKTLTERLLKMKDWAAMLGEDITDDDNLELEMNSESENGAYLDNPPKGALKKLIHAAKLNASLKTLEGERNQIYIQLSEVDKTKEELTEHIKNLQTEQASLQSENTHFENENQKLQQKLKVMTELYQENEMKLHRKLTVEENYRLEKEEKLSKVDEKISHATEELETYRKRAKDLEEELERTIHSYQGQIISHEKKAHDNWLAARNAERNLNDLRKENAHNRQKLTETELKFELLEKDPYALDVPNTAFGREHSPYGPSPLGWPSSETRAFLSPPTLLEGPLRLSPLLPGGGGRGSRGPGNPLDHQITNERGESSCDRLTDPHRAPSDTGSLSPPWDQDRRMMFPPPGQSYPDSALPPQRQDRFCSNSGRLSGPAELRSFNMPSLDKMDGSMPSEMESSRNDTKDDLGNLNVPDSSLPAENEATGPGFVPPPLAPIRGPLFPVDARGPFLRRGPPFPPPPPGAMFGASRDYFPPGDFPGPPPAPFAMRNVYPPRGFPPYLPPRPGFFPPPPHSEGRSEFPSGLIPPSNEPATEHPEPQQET
Chain of UniProt P48449 (P48449 whole entry, looked up): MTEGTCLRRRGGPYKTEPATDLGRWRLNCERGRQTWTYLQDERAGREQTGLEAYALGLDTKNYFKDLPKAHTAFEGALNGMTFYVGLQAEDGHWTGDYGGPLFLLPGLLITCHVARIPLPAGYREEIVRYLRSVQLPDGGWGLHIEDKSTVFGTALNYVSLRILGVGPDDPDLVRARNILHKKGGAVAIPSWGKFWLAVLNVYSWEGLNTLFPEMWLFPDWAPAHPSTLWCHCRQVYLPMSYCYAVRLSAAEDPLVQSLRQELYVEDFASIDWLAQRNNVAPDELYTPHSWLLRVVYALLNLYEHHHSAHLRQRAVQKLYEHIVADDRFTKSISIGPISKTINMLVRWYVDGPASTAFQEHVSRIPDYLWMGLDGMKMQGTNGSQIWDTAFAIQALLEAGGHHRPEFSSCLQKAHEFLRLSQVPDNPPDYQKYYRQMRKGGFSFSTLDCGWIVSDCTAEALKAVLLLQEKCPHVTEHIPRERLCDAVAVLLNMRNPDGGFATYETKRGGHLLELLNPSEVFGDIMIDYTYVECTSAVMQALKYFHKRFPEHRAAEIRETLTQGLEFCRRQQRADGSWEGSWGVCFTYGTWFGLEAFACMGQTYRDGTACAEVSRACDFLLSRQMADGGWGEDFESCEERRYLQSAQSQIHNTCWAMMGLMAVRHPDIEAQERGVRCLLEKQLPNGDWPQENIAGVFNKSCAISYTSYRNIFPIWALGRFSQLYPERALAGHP

Target | log2 fold change [1] | log2 fold change (volasertib) | log2 fold change [2] | log2 fold change (epoxomicin) | log2 fold change [3] | log2 fold change [4] | log2 fold change [5] | log2 fold change (rosiglitazone) | log2 fold change [6] | log2 fold change [7] | log2 fold change (saracatinib) | log2 fold change (sotrastaurin) | log2 fold change (alvocidib) | log2 fold change (Tubastatin A) | log2 fold change [8] | log2 fold change (defactinib) | log2 fold change (rucaparib) | log2 fold change [9] | log2 fold change (encorafenib) | log2 fold change [10]
MGST3 (UniProt O14880) | -0.005 | 0.048 | -0.107 | -0.016 | 0.066 | -0.047 | -0.017 | -0.043 | -0.027 | 0.097 | 0.037 | 0.064 | 0.021 | -0.01 | -0.029 | 0.012 | -0.027 | -0.028 | -0.033 | 0.053
MAPRE3 (UniProt Q9UPY8) | -0.105 | -0.226 | 0.101 | 0.01 | 0.009 | -0.041 | -0.009 | 0.051 | -0.068 | -0.061 | -0.029 | -0.016 | -0.091 | -0.067 | 0.025 | -0.031 | 0.02 | -0.016 | 0.017 | 0.027
IGFBP2 (UniProt P18065) | -0.319 | -0.614 | -0.167 | -0.707 | -0.275 | 0.158 | 0.003 | 0.083 | 0.323 | -0.638 | -0.049 | 0.223 | 0.212 | -0.032 | -0.06 | 0.134 | 0.003 | -0.148 | 0.028 | -0.053
IGF2R (UniProt P11717) | -1.09 (active) | -0.875 (active) | -0.033 | 0.002 | 0.018 | -0.013 | -0.023 | -0.024 | -0.013 | -0.607 (active) | -0.015 | 0.004 | -0.008 | -0.004 | 0.061 | -0.01 | -0.027 | -0.008 | 0.045 | 0.005
LBR (UniProt Q14739) | -0.036 | 0.552 (active) | 0.051 | 0.022 | -0.012 | -0.071 | 0.056 | 0.086 | -0.026 | 0.099 | 0.008 | 0.036 | -0.032 | -0.008 | -0.02 | -0.022 | 0.164 | 0.116 | 0.058 | -0.089
KEAP1 (UniProt Q14145) | -0.026 | -0.357 (active) | -0.034 | -0.024 | -0.017 | 0.019 | 0.033 | 0.024 | 0.056 | 0.053 | -0.009 | -0.119 | 0.02 | -0.035 | 0.054 | -0.045 | 0.116 | -0.015 | 0.059 | -0.003
LYPLA2 (UniProt O95372) | 0.049 | -0.033 | 0.018 | 0.521 (active) | 0.025 | -0.05 | 0.108 | -0.021 | -0.053 | 0.098 | -0.063 | -0.039 | -0.126 | 0.018 | 0.007 | -0.09 | -0.041 | -0.01 | -0.031 | 0.087
MIA2 (UniProt Q96PC5) | -0.039 | -0.29 (active) | 0.005 | 0.037 | -0.009 | 0.054 | 0.005 | 0.034 | 0.031 | 0.053 | 0.003 | -0.106 | -0.052 | -0.013 | 0.021 | -0.085 | 0.074 | -0.001 | 0.07 | 0.037
KIF3A (UniProt Q9Y496) | 0.036 | -0.039 | -0.187 | 0.068 | -0.004 | -0.093 | 0.032 | 0.174 | -0.023 | -0.162 | -0.102 | -0.073 | -0.02 | -0.031 | 0.085 | 0.013 | 0.292 | 0.037 | 0.003 | 0.005
LSS (UniProt P48449) | 0.024 | 0.719 (active) | 0.074 | 0.129 | -0.056 | -0.024 | 0.055 | 0.077 | -0.025 | 0.384 | 0.172 | 0.016 | -0.066 | 0.103 | -0.091 | -0.015 | 0.595 (active) | -0.001 | 0.118 | 0.074
MAGEC2 (UniProt Q9UBF1) | -0.017 | -0.146 | 0.028 | -0.062 | 0.038 | -0.048 | -0.007 | 0.011 | -0.063 | 0 | 0.092 | -0.068 | -0.034 | -0.013 | 0.015 | -0.056 | -0.021 | -0.082 | 0.079 | 0.003
LEMD2 (UniProt Q8NC56) | -0.212 | -0.422 (active) | 0.034 | -0.002 | -0.02 | 0.028 | 0.091 | 0.023 | -0.006 | -0.338 (active) | -0.048 | 0.004 | 0.061 | 0.014 | -0.058 | -0.126 | 0.11 | 0.041 | 0.023 | 0.013
MCCC2 (UniProt Q9HCC0) | 0.003 | 0.038 | -0.032 | -0.018 | -0.007 | -0.013 | 0.003 | 0.012 | -0.031 | 0.027 | 0.033 | 0.018 | 0 | 0.004 | -0.274 (active) | 0.008 | 0.012 | -0.05 | -0.033 | -0.003
LIMD1 (UniProt Q9UGP4) | -0.055 | -0.245 (active) | 0.042 | -0.018 | 0.026 | 0.002 | 0.015 | 0.064 | -0.028 | -0.043 | 0.074 | -0.011 | -0.03 | -0.034 | -0.029 | -0.03 | -0.008 | -0.01 | 0.004 | 0.004
LMNA (UniProt P02545) | 0.008 | -0.15 | 0.01 | -0.014 | -0.022 | 0.057 | 0.009 | -0.025 | -0.006 | 0 | 0.041 | -0.083 | -0.214 (active) | -0.033 | 0.003 | -0.121 | -0.08 | -0.138 | -0.019 | 0.042
IPO11 isoform 2 (UniProt Q9UI26) | -0.104 | -0.3 (active) | -0.004 | 0.066 | -0.01 | -0.068 | 0.028 | -0.002 | -0.082 | -0.016 | 0.048 | -0.02 | -0.006 | -0.043 | 0.01 | -0.013 | -0.053 | -0.03 | -0.004 | 0.012
